Results: PubChem BioAssay (NCATS)
Inconclusive results are not listed. Unmarked numbers belong to inactive results. The source made the active and inactive calls. The call rests on the fitted dose curve; in most records, active means well fitted inhibition curve with a large enough effect; inconclusive means small, poorly fitted or top-dose-only effect; inactive means flat fitted curve, though single readings scatter.

Columns and labels:
[1] = Drug repurposing screens with cells derived from glioblastoma tumor samples (AID 1345199); settings: GBM patient neurospheres viability, ATP luminescence, 48 h; further: nearly all actives have a fitted effect of over 40% in size
Outline: (§1)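 Primary testing used CD133+ neurospheres from four GBM patients, seven concentrations, 48 h exposure and ATP-based viability; confirmation added three slower-growing patient lines.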

astro = control astrocytes; experiment: as above; settings: viability, ATP luminescence, 48 h; series mostly up to 45.9 µM
Outline: as §1

[2] = at 45.9 µM (top of the series), tumour line B
[3] = at 45.9 µM (top of the series), tumour line D
[4] = at 46.1 µM (top of the series), tumour line C
[5] = at 46 µM (top of the series), tumour line A
[6] = at 21.2 µM (top of the series), tumour line B
On the % scale 0 is the no-effect control and ±100 the full control effect; potency means the concentration at half of the fitted maximal effect.

With `C=CCCCCCCCCC(=O)OC` the activity, negative = cell killing [1, 2] was -4.31%, the activity, negative = cell killing [1, 3] was -1.83% and the activity, negative = cell killing [1, 4] was 7.19%. For the same molecule, the Potency (astro) was “inactive”.

Work on `C[C@H](O)CN(C)C` yielded an activity, negative = cell killing [1, 2] of -3.73%, an activity, negative = cell killing [1, 3] of -16.1% and an activity, negative = cell killing [1, 4] of -13.2%. For the same molecule, the Potency (astro) was “inactive”.

`CNC(=O)OCc1cccc(COC(=O)NC)n1` gave an activity, negative = cell killing [1, 2] of -20.8%, an activity, negative = cell killing [1, 3] of 4.88% and an activity, negative = cell killing [1, 5] of -25.4%. For the same molecule, the Potency (astro) was “inactive”.

Molecule `O=C(/C=C/c1cccc(F)c1)NC1CC1` has an activity, negative = cell killing [1, 2] of -18.1%, an activity, negative = cell killing [1, 3] of -4.02% and an activity, negative = cell killing [1, 4] of -17.9%. For the same molecule, the Potency (astro) was “inactive”.

In the case of `O=C(O)C1=C(CSc2nnnn2CS(=O)(=O)O)CS[C@@H]2[C@H](NC(=O)[C@H](O)c3ccccc3)C(=O)N12`, the activity, negative = cell killing [1, 2] is reported as -15.2%, the activity, negative = cell killing [1, 3] is reported as -23.3% and the activity, negative = cell killing [1, 4] is reported as -17.1%. The Potency (astro) was “inactive”.

`Oc1cc(O)cc(O)c1` showed an activity, negative = cell killing [1, 2] of -4.88%, an activity, negative = cell killing [1, 3] of -12.8% and an activity, negative = cell killing [1, 4] of -10.5%. For the same molecule, the Potency (astro) was “inactive”.

For `O=C(OC[C@H]1O[C@](O)(COC(=O)c2cccnc2)[C@@H](OC(=O)c2cccnc2)[C@@H]1OC(=O)c1cccnc1)c1cccnc1`, the activity, negative = cell killing [1, 2] was -19%, the activity, negative = cell killing [1, 3] was -0.117% and the activity, negative = cell killing [1, 4] was -25.9%. The Potency (astro) was “inactive”.

`CC(C)(COP(=O)(O)OP(=O)(O)OC[C@H]1O[C@@H](n2cnc3c(N)ncnc32)[C@H](O)[C@@H]1OP(=O)(O)O)C(O)C(=O)NCCC(=O)NCCS` (some centres undefined) showed an activity, negative = cell killing [1, 2] of -4.74%, an activity, negative = cell killing [1, 3] of -6.02% and an activity, negative = cell killing [1, 5] of -28.8%. For the same molecule, the Potency (astro) was “inactive”.

In the case of `CC(=O)[C@H]1CC[C@H]2[C@@H]3C=CC4=CC(=O)CC[C@@]4(C)[C@H]3CC[C@]12C`, the activity, negative = cell killing ([1]; at 20 µM (top of the series), tumour line C) is reported as -18.4%, the activity, negative = cell killing [1, 6] is reported as -29% and the Potency ([1]; tumour line A) is reported as 3.55 µM (active). The Potency (astro) was “inactive”.

With `CC1CC(O)CC(C)(C)C1` (centres undefined) the activity, negative = cell killing [1, 2] was -5.77%, the activity, negative = cell killing [1, 3] was -9.42% and the activity, negative = cell killing [1, 4] was -22%. The Potency (astro) was “inactive”.

In the case of `CCN(CC)CCOC(=O)c1cccnc1`, the activity, negative = cell killing [1, 2] is reported as -9.24%, the activity, negative = cell killing [1, 3] is reported as 9.6% and the activity, negative = cell killing [1, 4] is reported as -9.84%. The Potency (astro) was “inactive”.

`NC(=O)[C@@H]1C[C@]2(NC(=O)NC2=O)c2cc(F)ccc2O1` gave an activity, negative = cell killing [1, 2] of -9.48%, an activity, negative = cell killing [1, 3] of 3.75% and an activity, negative = cell killing [1, 4] of -17.3%. For the same molecule, the Potency (astro) was “inactive”.

For `CC(C)(C)C(=O)OCC(=O)[C@H]1CC[C@H]2[C@@H]3CCC4=CC(=O)CC[C@]4(C)[C@H]3CC[C@]12C`, the activity, negative = cell killing [1, 2] was -7.01%, the activity, negative = cell killing [1, 3] was -7.34% and the activity, negative = cell killing [1, 4] was 0.589%. The Potency (astro) was “inactive”.

In the case of `Cc1cccc(C)c1NC(=O)NC1=CCCN1C`, the activity, negative = cell killing [1, 2] is reported as -5.38%, the activity, negative = cell killing [1, 3] is reported as -0.755% and the activity, negative = cell killing [1, 4] is reported as 0.0506%. For the same molecule, the Potency (astro) was “inactive”.

`C[C@@H](O)[C@H]1C(=O)N2C(C(=O)[O-])=C(SC3Cn4cnc[n+]4C3)[C@H](C)[C@H]12` (some centres undefined) gave an activity, negative = cell killing [1, 2] of -14.6%, an activity, negative = cell killing [1, 3] of -27.3% and an activity, negative = cell killing [1, 4] of -6.91%. The Potency (astro) was “inactive”.

For `NC(N)=NCC1COc2ccccc2O1` (centres undefined), the activity, negative = cell killing [1, 2] was -11.5%, the activity, negative = cell killing [1, 3] was -28.1% and the Potency ([1]; tumour line A) was 35.5 µM (active). For the same molecule, the Potency (astro) was “inactive”.

`COc1c(O[C@@H]2O[C@H](CO)[C@@H](O)[C@H](O)[C@H]2O)cc2c(c1OC)-c1ccc(SC)c(=O)cc1[C@@H](NC(C)=O)CC2` gave an activity, negative = cell killing [1, 6] of -28.7%, an activity, negative = cell killing ([1]; at 21.2 µM (top of the series), tumour line D) of -5.86% and an activity, negative = cell killing ([1]; at 21.3 µM (top of the series), tumour line A) of -6.81%. The Potency (astro) was “inactive”.

Work on `Nc1ncnc2c1ncn2CCOCP(=O)(O)O` yielded an activity, negative = cell killing [1, 2] of 2.17%, an activity, negative = cell killing [1, 3] of -1.17% and an activity, negative = cell killing [1, 4] of -21.5%. The Potency (astro) was “inactive”.

Molecule `CCc1ncnc2cc(OC)c(OC)cc12` has an activity, negative = cell killing [1, 2] of -18.2%, an activity, negative = cell killing [1, 3] of -1.42% and an activity, negative = cell killing [1, 4] of -14.3%. For the same molecule, the Potency (astro) was “inactive”.

In the case of `O=S(=O)(O)CC(S)CS` (centres undefined), the activity, negative = cell killing [1, 2] is reported as -24.2%, the activity, negative = cell killing [1, 3] is reported as -0.499% and the activity, negative = cell killing [1, 4] is reported as -22%. For the same molecule, the Potency (astro) was “inactive”.

In the case of `FC(F)(F)COCC(F)(F)F`, the activity, negative = cell killing [1, 2] is reported as -8.9%, the activity, negative = cell killing [1, 3] is reported as -17.5% and the activity, negative = cell killing [1, 4] is reported as -24.2%. For the same molecule, the Potency (astro) was “inactive”.

`O=C(O)CCCC/C=C(\c1ccccc1)c1cccnc1` showed an activity, negative = cell killing [1, 2] of -6.07%, an activity, negative = cell killing [1, 3] of -10.6% and an activity, negative = cell killing [1, 4] of -17.1%. The Potency (astro) was “inactive”.

With `C=CCN1CCCC1CNC(=O)c1cc(S(N)(=O)=O)cc(OC)c1OC` (centres undefined) the activity, negative = cell killing [1, 2] was -7.52%, the activity, negative = cell killing [1, 3] was -19.4% and the Potency ([1]; tumour line A) was 35.5 µM (active). The Potency (astro) was “inactive”.

`COc1ccc(/C=C/C(=O)O)cc1` showed an activity, negative = cell killing [1, 2] of 6.24%, an activity, negative = cell killing [1, 3] of -5.33% and an activity, negative = cell killing [1, 4] of 9.31%. The Potency (astro) was “inactive”.

`O=P(O)(O)OP(=O)(O)OP(=O)(O)O` showed an activity, negative = cell killing [1, 2] of -10.9%, an activity, negative = cell killing [1, 3] of -30.2% and an activity, negative = cell killing [1, 4] of -5.26%. For the same molecule, the Potency (astro) was “inactive”.

For `Cc1cc2nc3c(=O)[nH]c(=O)nc-3n(C[C@H](O)[C@H](O)[C@H](O)COP(=O)(O)OP(=O)(O)OC[C@H]3O[C@@H](n4cnc5c(N)ncnc54)[C@H](O)[C@@H]3O)c2cc1C`, the activity, negative = cell killing [1, 2] was -13.1%, the activity, negative = cell killing [1, 3] was -9.51% and the activity, negative = cell killing [1, 5] was -9.49%. For the same molecule, the Potency (astro) was “inactive”.
